Experiment [1] relates to PRMT1 (protein arginine N-methyltransferase 1). The experiment in a line: small molecules binding arginine methyltransferase PRMT1 – biochemical, small-molecule microarray, 635 nm fluorescence, primary screen (AID 1088).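 Also: binding of Prmt1 protein to compounds spotted on small-molecule microarray slides.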 The following applies: higher = more signal.
Experiment [2] is described as follows: growth effects on S. cerevisiae YJM789 – YJM789 clinical isolate, OD600, 24 h, basal, primary screen (AID 1089).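 Also: growth of clinical yeast isolate S. cerevisiae YJM 789 seeded 1000 cells per well; test concentration not given here.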 Conditions: higher = more signal, called active from +8 up or from −8 down.
A short description of experiment [3]: S. pombe growth modifiers, basal conditions – strain 972, OD600, 24 h, no modulator, primary screen (AID 1090).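 Also: basal condition with compound alone and no growth modifier present; test concentration not given here.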 Conditions: S. pombe 972 growth, higher = more signal, called active from +8 up or from −8 down.
A short description of experiment [4]: budding yeast growth modifiers under rapamycin – strain BY4716, OD600, 96 h, primary screen (AID 1091). Also: test concentration not given here. The following applies: S. cerevisiae BY4716 + rapamycin, higher = more signal, called active from +8 up or from −8 down.
In experiment [5] the target is Torsin-1A-interacting protein 2 (Homo sapiens) (UniProt Q8NFQ8). The experiment in a line: small molecules binding lysate-expressed LULL1 – cell lysate, human LULL1 lysate, 635/667 nm fluorescence, primary screen (AID 1092).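 Also: probe is lysate of COS7 cells overexpressing human LULL1; score merges per-feature 667 nm fluorescence with signal-to-noise.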 The following applies: small-molecule microarray, hLULL1 lysate binding, 635 nm fluorescence; higher = more signal.
Experiment [6] can be described thus: optical density change of DRC41 E. coli – strain DRC41, OD650, 24 h, E. coli filamentation project, primary screen (AID 1093).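 Also: MC1000 strain lacking acrAB efflux and sulA so SOS filamentation is blocked; test concentration not given here.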 Conditions: E. coli DRC41 growth, higher = more signal, called active from +8 up or from −8 down.
Experiment [7] is described as follows: probe aLefty2 binding to arrayed compounds – biochemical, biotinylated probe, 635/667 nm fluorescence, primary screen (AID 1094).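 Also: score merges spot fluorescence near 667 nm with spot signal-to-noise ratio.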 The following applies: small-molecule microarray, higher = more signal.
Experiment [8] has as its system Noggin (protein binding on small-molecule microarray). The experiment is described as follows: small molecules binding Noggin protein – biochemical, 635/667 nm fluorescence, primary screen (AID 1095).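 Also: score merges 667 nm feature fluorescence with signal to noise over triplicate slides.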 The following applies: 635 nm fluorescence, higher = more signal.
Experiment [9] has as its target Neurogenic locus notch homolog protein 3 (Homo sapiens) (UniProt Q9UM47). The experiment in a line: small molecules binding NOTCH3 protein – biochemical, 635/667 nm fluorescence, primary screen (AID 1096). The following applies: small-molecule microarray, 635 nm fluorescence, higher = more signal.
Experiment [10] can be described thus: probe aEGFR binding to arrayed compounds – biochemical, biotinylated probe, 635/667 nm fluorescence, primary screen (AID 1097).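 Also: probe is a biotinylated anti-EGFR antibody binding compounds printed on slides; score combines fluorescence near 667 nm and signal to noise of each spot.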 The following applies: small-molecule microarray, higher = more signal.
The subject of experiment [11] is Plasmodium falciparum Sir2 (PF13_0152, Sir2A). The experiment is described as follows: Plasmodium falciparum Sir2A binding compounds – biochemical, small-molecule microarray, 635 nm fluorescence, primary screen (AID 1098).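 Also: score merges spot fluorescence intensity with its signal-to-noise ratio.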 Conditions: fluorescence 635 nm, higher = more signal.
Experiment [12] in a line: probe aDKK1 binding to arrayed compounds – biochemical, biotinylated probe, 635/667 nm fluorescence, primary screen (AID 1099).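 Also: score merges 667nm spot fluorescence with signal to noise across triplicate slides; reference of the scale not given here.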 The following applies: small-molecule microarray, higher = more signal.
A short description of experiment [13]: probe aCHRDL2 binding to arrayed compounds – biochemical, biotinylated probe, 635/667 nm fluorescence, primary screen (AID 1100). The following applies: small-molecule microarray, higher = more signal.
Experiment [14] is described as follows: change in splice reporter luminescence, either direction, cell-based, HEK293, spliceosome inhibition project, primary screen (AID 1101).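 Also: HEK293 cells carrying a splicing-competent luciferase reporter gene; test concentration not given here.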 The following applies: HEK293 splicing luciferase reporter, 24 h, higher = more signal, called active from +8 up or from −8 down.
Experiment [15] deals with Fibroblast growth factor 10 (Homo sapiens) (UniProt O15520). The experiment in a line: compounds binding fibroblast growth factor 10 – biochemical, small-molecule microarray, 635 nm fluorescence, primary screen (AID 1102). The following applies: FGF10 binding, fluorescence 635 nm, higher = more signal.
The test system of experiment [16] is glycogen synthase kinase-3 (GSK3A per assay name; protocol says GSK3B). The experiment in a line: compounds binding glycogen synthase kinase-3 – biochemical, small-molecule microarray, 635 nm fluorescence, GSK3A, primary screen (AID 1103). Also: the record names both GSK3A and GSK3B. Conditions: fluorescence 635 nm, higher = more signal.
For experiment [17], the target named is Epidermal growth factor receptor (Homo sapiens) (UniProt P00533). The experiment in a line: compounds binding epidermal growth factor receptor – biochemical, small-molecule microarray, 635 nm fluorescence, primary screen (AID 1104).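 Also: score merges 667 nm emission intensity with spot signal to noise over triplicate slides.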 Conditions: EGFR binding, higher = more signal.
Experiment [18] addresses Follistatin-related protein 3 (Homo sapiens) (UniProt O95633). The experiment is described as follows: compounds binding follistatin-related protein 3 – biochemical, small-molecule microarray, 635 nm fluorescence, primary screen (AID 1105).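 Also: score merges emission near 667 nm and signal to noise per printed spot across three slides.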 The following applies: FSTL3 binding, higher = more signal.
In experiment [19] the target is Dickkopf-related protein 1 (Homo sapiens) (UniProt O94907). The experiment in a line: small molecules binding DKK1 protein – biochemical, small-molecule microarray, 635 nm fluorescence scan, primary screen (AID 1106).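 Also: score merges emission near 667 nm with signal to noise over three replicate slides.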 Conditions: higher = more signal.
The subject of experiment [20] is Inhibin beta A chain (activin A). The experiment is described as follows: small molecules binding activin A – biochemical, small-molecule microarray, 635 nm fluorescence scan, primary screen (AID 1107).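 Also: mouse activin A protein probed at 4.33 µg/mL on printed slides; score merges bound-protein fluorescence near 667 nm with spot signal-to-noise.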 Conditions: INHBA, higher = more signal.

Activity calls are given as the source filed them.

Fibroblast growth factor 10 (Homo sapiens), sequence (O15520 whole entry, looked up): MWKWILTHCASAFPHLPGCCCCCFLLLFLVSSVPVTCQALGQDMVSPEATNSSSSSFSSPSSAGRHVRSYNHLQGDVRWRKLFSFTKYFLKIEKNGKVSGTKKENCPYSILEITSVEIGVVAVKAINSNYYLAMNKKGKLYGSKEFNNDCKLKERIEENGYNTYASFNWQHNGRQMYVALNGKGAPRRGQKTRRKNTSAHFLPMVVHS
Dickkopf-related protein 1 (Homo sapiens), sequence (O94907 whole entry, looked up): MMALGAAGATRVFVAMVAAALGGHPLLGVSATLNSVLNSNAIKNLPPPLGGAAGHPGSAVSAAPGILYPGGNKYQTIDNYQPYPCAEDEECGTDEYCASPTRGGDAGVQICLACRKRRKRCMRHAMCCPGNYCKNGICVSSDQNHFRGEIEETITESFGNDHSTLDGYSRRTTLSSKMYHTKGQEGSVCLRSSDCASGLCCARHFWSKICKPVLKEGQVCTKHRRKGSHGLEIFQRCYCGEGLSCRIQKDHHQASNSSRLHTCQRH
Follistatin-related protein 3 (Homo sapiens), sequence (O95633 whole entry, looked up): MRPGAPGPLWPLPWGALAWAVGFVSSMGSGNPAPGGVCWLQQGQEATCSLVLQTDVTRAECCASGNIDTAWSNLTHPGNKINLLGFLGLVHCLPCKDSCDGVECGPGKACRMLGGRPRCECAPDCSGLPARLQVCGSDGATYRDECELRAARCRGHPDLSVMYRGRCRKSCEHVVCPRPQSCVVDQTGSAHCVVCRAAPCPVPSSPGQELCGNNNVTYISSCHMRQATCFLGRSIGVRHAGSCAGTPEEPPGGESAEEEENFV
Torsin-1A-interacting protein 2 (Homo sapiens), sequence (Q8NFQ8 whole entry, looked up): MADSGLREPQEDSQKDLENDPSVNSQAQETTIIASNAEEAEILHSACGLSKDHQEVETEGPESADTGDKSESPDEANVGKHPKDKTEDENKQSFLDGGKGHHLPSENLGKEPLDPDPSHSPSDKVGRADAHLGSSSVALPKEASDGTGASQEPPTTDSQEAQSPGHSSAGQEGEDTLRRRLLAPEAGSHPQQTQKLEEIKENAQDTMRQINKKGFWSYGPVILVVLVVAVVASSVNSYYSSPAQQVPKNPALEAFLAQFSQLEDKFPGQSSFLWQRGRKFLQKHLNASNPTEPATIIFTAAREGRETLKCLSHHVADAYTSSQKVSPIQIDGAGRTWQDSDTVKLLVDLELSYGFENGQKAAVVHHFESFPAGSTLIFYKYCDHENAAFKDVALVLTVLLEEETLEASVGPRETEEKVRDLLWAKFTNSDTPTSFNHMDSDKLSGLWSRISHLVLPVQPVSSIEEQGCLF
Neurogenic locus notch homolog protein 3 (Homo sapiens), sequence (Q9UM47 whole entry, looked up): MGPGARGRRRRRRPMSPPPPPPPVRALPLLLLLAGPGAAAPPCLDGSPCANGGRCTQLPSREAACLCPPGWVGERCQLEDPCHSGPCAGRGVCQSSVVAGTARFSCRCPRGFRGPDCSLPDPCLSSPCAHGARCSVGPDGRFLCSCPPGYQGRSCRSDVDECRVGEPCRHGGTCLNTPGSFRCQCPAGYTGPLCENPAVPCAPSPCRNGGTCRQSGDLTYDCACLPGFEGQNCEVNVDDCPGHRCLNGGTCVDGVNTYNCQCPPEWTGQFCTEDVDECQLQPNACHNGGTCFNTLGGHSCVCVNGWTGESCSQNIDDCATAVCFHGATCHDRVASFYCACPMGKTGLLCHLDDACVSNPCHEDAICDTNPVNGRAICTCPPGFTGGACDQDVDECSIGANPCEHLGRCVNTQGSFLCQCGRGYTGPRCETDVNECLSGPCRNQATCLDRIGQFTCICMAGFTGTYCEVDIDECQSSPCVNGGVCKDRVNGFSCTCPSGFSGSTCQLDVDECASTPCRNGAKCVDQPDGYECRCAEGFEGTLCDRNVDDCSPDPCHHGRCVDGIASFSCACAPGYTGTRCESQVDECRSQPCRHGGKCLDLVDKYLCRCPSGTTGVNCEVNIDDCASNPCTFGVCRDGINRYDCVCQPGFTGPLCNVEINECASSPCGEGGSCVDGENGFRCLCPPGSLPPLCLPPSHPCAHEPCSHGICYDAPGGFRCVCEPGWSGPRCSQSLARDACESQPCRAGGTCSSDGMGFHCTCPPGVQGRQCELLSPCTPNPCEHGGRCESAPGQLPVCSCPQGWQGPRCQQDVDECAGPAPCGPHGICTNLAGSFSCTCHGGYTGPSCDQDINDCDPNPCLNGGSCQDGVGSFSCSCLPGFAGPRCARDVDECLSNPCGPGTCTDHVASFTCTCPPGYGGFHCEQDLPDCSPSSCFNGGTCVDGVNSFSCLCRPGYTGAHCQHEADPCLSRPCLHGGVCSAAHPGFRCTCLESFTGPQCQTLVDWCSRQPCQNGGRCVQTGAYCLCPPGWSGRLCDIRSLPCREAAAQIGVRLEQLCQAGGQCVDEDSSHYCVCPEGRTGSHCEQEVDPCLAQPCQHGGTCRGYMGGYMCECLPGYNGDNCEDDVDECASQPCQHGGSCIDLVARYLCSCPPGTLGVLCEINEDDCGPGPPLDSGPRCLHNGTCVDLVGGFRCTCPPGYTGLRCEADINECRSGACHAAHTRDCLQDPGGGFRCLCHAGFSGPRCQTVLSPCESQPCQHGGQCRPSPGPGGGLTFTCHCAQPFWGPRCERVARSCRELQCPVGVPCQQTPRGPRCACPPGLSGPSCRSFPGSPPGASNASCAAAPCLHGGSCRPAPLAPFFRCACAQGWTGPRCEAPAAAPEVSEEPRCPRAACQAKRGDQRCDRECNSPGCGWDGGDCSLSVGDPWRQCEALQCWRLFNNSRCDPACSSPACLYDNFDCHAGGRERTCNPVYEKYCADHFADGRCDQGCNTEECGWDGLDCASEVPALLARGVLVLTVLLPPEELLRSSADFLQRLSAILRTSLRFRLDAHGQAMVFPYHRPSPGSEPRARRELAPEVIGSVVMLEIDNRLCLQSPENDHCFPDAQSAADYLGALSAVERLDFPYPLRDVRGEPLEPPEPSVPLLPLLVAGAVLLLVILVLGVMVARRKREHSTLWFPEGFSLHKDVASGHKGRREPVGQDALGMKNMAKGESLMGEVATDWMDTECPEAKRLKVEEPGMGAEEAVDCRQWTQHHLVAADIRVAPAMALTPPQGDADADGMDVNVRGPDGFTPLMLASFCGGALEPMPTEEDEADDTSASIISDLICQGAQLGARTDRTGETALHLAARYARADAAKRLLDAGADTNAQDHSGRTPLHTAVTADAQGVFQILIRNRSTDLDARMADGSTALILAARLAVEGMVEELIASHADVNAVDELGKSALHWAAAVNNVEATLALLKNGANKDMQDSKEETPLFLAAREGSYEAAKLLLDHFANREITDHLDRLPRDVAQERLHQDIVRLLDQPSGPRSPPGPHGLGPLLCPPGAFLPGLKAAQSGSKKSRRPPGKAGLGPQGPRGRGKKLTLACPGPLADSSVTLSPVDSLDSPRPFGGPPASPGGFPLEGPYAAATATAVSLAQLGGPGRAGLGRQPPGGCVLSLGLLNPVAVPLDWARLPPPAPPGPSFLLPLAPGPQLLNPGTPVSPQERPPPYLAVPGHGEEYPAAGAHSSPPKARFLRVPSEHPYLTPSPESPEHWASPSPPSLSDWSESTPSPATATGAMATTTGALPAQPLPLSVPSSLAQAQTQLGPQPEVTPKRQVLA
Epidermal growth factor receptor (Homo sapiens), sequence (P00533 whole entry, looked up): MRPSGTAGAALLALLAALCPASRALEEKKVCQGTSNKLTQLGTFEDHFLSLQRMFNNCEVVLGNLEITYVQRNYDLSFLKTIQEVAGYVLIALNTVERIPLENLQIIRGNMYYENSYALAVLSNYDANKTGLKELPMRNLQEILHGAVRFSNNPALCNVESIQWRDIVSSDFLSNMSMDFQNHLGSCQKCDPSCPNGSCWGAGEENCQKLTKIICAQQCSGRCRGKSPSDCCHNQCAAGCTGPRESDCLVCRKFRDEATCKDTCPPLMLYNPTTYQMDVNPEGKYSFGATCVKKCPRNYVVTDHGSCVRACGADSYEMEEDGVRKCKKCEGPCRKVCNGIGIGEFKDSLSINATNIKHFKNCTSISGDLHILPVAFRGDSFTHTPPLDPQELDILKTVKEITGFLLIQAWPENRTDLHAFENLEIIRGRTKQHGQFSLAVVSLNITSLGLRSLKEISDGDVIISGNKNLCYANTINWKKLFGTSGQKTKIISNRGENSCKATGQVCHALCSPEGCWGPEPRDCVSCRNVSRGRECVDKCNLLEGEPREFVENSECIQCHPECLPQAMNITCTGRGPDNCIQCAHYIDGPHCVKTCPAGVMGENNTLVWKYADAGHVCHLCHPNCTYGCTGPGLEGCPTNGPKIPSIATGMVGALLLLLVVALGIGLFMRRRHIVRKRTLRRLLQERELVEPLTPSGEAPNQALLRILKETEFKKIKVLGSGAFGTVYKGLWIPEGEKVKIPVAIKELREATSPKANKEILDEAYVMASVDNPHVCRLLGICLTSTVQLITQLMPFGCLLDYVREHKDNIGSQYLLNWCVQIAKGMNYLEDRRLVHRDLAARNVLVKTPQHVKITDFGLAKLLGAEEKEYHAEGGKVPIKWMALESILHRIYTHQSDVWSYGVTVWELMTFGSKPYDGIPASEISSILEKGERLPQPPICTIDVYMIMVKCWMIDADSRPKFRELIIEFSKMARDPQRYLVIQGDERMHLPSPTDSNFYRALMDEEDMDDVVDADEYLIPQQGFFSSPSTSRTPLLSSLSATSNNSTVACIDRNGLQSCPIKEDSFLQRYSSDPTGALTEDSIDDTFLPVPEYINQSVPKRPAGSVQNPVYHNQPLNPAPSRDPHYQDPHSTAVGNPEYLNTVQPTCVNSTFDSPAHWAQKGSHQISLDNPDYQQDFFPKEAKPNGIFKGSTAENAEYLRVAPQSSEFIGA

In the case of `O=C1[C@H]2[C@H]3[C@H](O)[C@H](O)CC(=NOCc4ccccc4)[C@@H]3CC[C@H]2C(=O)N1c1cccc(Oc2ccccc2)c1`, the composite z-score is 1.35 in [1]; 1.6 in [5]; 0.266 in experiment [7]; 0.889 in [8]; 0.64 in [9]; -0.0967 in experiment [10]. Moreover, the composite z-score in experiment [11] is 1.03; in experiment [12] it was -0.173; in [13], -0.186; in experiment [15] it was 0.485; in experiment [16] it was 0.38; in experiment [17] it was 0.201. In addition, the composite z-score was 0.48 in experiment [18], 0.0072 in experiment [19] and -0.202 in experiment [20]. Also, the z-score in experiment [2] was 0.663 (inactive); in experiment [3], 0.277 (inactive); in [4], -0.349 (inactive); in [6], 0.589 (inactive); in experiment [14], -0.055 (inactive).

As to `CCOC(=O)[C@H](CC(C)C)NC(=O)CCC1CC(OC(=O)NCCc2ccc(F)cc2)CC2(CCCC(COC(=O)NCc3cccc(C(F)(F)F)c3)O2)O1` (stereo not given in full), the composite z-score was 1.49 in experiment [1]; 1.6 in [5]; -0.103 in [7]; 0.584 in [8]; 0.722 in experiment [9]; 0.0199 in experiment [10]. In addition, the composite z-score in experiment [11] was 0.581; in experiment [12] it was -0.211; in experiment [13], -0.51; in experiment [15] it was 1.39; in experiment [16] it was 0.733; in experiment [17], 0.29. In addition, the composite z-score in experiment [18] was 0.814; in [19], 0.532; in experiment [20], -0.257. In addition, the z-score in [2] was 0.643 (inactive); in [3], 0.58 (inactive); in experiment [4], 0.603 (inactive); in experiment [6], 1.05 (inactive); in experiment [14], 0.478 (inactive).

Take `COc1ccc(O[C@H]2C=C[C@@H](c3ccccc3)O[C@@H]2CON=C(C)CCN2CCCc3nc(C)c(C)cc32)cc1`: the composite z-score in [1] is 1.42; in experiment [5], 1.56; in [7], -0.0511; in experiment [8], 0.485; in experiment [9], 1.02; in experiment [10], -0.0531. Further, the composite z-score in [11] is 0.625; in [12] it was -0.325; in [13], -0.156; in experiment [15] it was 0.735; in experiment [16], 0.73; in experiment [17], 0.227. Further, the composite z-score turned out to be 0.616 in [18], 0.552 in [19] and 0.917 in experiment [20]. The z-score is -0.571 (inactive) in experiment [2]; -0.739 (inactive) in experiment [3]; -0.706 (inactive) in [4]; 0.766 (inactive) in experiment [6]; -0.204 (inactive) in [14].

For `O=C(NN=C1C[C@@H](O)[C@@H](O)[C@@H]2[C@@H]3C(=O)N(Cc4ccc5c(c4)OCO5)C(=O)[C@@H]3CC[C@@H]12)OCc1ccccc1`, the composite z-score was -0.0443 in experiment [1]; 0.418 in [5]; 0.0026 in [7]; -0.0248 in experiment [8]; -0.142 in [9]; -0.0433 in experiment [10]. The composite z-score is -0.0768 in experiment [11]; 0.618 in experiment [12]; 0.828 in experiment [13]; -0.319 in experiment [15]; -0.456 in experiment [16]; -0.254 in experiment [17]. Besides, the values for the composite z-score in [18], in experiment [19] and in experiment [20] were -0.408, -0.465 and 0.319, respectively. Besides, the z-score is 0.186 (inactive) in [2]; -0.475 (inactive) in [3]; -0.4 (inactive) in [4]; 0.885 (inactive) in experiment [6]; -1.41 (inactive) in experiment [14].

Turning to `C[C@@H](c1ccccc1)N1C(=O)[C@H]2[C@H]3[C@H](O)[C@H](O)CC(=NNC(=O)OCc4ccccc4)[C@@H]3CC[C@H]2C1=O`, the composite z-score in experiment [1] is 1.57; in experiment [5] it was 0.0265; in experiment [7], -0.19; in experiment [8], 1.89; in experiment [9], -0.11; in [10] it was -0.508. Also, the composite z-score in [11] was 0.404; in experiment [12], -0.657; in experiment [13], -1.57; in experiment [15] it was -0.0948; in experiment [16], 1.25; in experiment [17], 0.845. Also, the composite z-score in experiment [18] worked out at 1.5; in experiment [19], 1.94; in [20] it was 1.56. For the same compound, the z-score was -0.291 (inactive) in experiment [2]; 0.452 (inactive) in experiment [3]; 5.24 (inactive) in experiment [4]; 0.482 (inactive) in experiment [6]; 0.574 (inactive) in experiment [14].

The values are drawn from PubChem BioAssay.
